From PubChem BioAssay (NCI)
About 83,000 compounds went through this panel and 20% of them were active in at least one assay; those are over-represented in the sample as a whole.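 Growth was measured after 48 h exposure to one concentration of compound in 96-well plates. Values under 10 count as active.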 A number with no mark means an inactive call. Calls of active or inactive are those of the source.

The compounds below were run on HL-60(TB) leukemia (assay: NCI-60 one-dose screen, 48 h (100 = growth as untreated, 0 = no growth, -100 = all killed)). Settings: 10 µM unless noted.
Method: Growth inhibition of the HL-60(TB) human tumor cell line is measured as a screen for anti-cancer activity. Cells are grown in 96 well plates and exposed to the test compound for 48 hours. Compounds are tested at a single concentration, which is 10^-5 M for most compounds. The reported endpoint is percent growth (GI% or GIPRCNT), where numbers from 0 - 100% represent growth inhibition, and numbers from -100% - 0 represent cell death. For example, a value of 40 represents 60% growth inhibition. A value of 0 means no net growth occurred over the course of the experiment. A value of -40 indicates 40% of cells at the beginning of the experiment died by the end of the experiment. A value of -100 means all cells are dead at the end of the experiment.
NCI-60 Human Tumor Cell Lines Screen was performed using the standard one-dose NCI protocol, which is described in more detail at https://dtp.cancer.gov/discovery_development/nci-60/default.htm.
Compounds with GIPRCNT values below 10 were considered active. Activity score was based on GIPRCNT using the following formula: […]
Score is 0 for GIPRCNT values of 100 or above, 50 for GIPRCNT values of 0, and 100 for GIPRCNT values of -100.

Structure (SMILES) | growth
C#CCOc1ccccc1/C=N/Nc1nc(-c2ccc(Cl)cc2)cs1 | 90.8%
CC(O)c1cc2ccccc2c(=O)o1 (stereo not given) | 102%
CN(C)CCCOc1ccc(C(=C(c2ccccc2)C2CCCC2)c2ccc(OCCCN(C)C)cc2)cc1 | -57.1% (active)
CCN1C(=O)N(CC)C2SC(N/N=C/c3ccccc3F)=NC21 (stereo not given) | 0.098% (active)
CC(C)(C)CC(C)(C)n1nnnc1C(Nc1nccs1)c1cc2cccc3ccc4cccc1c4c32 (stereo not given) | 107%
Cc1ccc(-c2nc(C(Cl)Cl)nc3cc(-c4ccccc4)nn23)cc1 | -12% (active)
O=C(CSc1nc2ccccc2c(=O)n1-c1ccccc1)Nc1cccc(C(=O)/C=C/c2ccccc2)c1 | 99.1%
CCNC(=O)N1CCc2cc(OC)c(OCCc3ccc(OC)cc3)cc2C1c1ccc([N+](=O)[O-])cc1C (stereo not given) | 14%
CN(C)c1ccc(/C=c2\sc3nc4ccccc4n3c2=O)cc1 | 94.7%
O=S(=O)(NCCCNc1nccc(-c2[nH]c(-c3ccccc3)nc2-c2ccc(F)c(O)c2)n1)c1ccccc1 | 90.6%
CCc1cccc(NC(=O)CNc2cc(S(=O)(=O)N(C)C)cc(C)c2C)c1 | 128%
O=C1Nc2cc(Cl)ccc2/C1=C\c1ccc(OCc2ccccc2)cc1 | 113%
O=C(/C=C/c1cccc(O)c1)c1ccc(O)cc1 | 72.3%
Oc1ccc(CSc2nnc(-c3ccncc3)o2)c2cccnc12 | 8.26% (active)
Cc1ccc(-n2cc(/C=C/C(=O)c3ccc(O)cc3)c(-c3ccc(S(C)(=O)=O)cc3)n2)cc1 | 27.5%
Cc1ccccc1NC(=O)/C=C/c1ccc(OCCOc2ccc3c(C)cc(=O)oc3c2)cc1 | 97.2%
CN(C)c1ccc(/C=N/Nc2nc(N/N=C/c3ccc(N(C)C)cc3)nc(N3CCCCC3)n2)cc1 | -38% (active)
COc1cc(OC)c(/C=C/S(=O)(=O)Cc2ccc(OC)c(NCC(=O)NO)c2)c(OC)c1 | -13.5% (active)
CCOC(=O)c1cccc(NC2=C(Cl)C(=O)C(C)=C(C)C2=O)c1 | 31.2%
CCN1C(=O)N(CC)C2SC(N/N=C/c3cccs3)=NC21 (stereo not given) | 1.27% (active)

Structure (SMILES) | growth
O=C1/C(=C/c2ccccc2[N+](=O)[O-])Oc2ccc(O)cc21 | 24.3%
CC(C)(C)Nc1nc2c(OCCc3ccccc3)cccn2c1-c1ccc(Cl)cc1 | -27.8% (active)
O=C1[C@H]2Cc3c([nH]c4ccccc34)[C@H](c3ccc(Cl)cc3)N2C(=O)CN1C1CCN(CC2CCCCC2)CC1 | 47.2%
OC1CCN(CCCOc2c3ccc(Cl)cc3nc3c2oc2ccc(Cl)cc23)CC1 | 22.4%
C=C(C)[C@@H]1CC[C@]2(COC)CC[C@]3(C)[C@H](CC[C@@H]4[C@@]5(C)CCCNC(C)(C)[C@@H]5CC[C@]43C)[C@@H]12 | -69.2% (active)
C/C(=N\O)[C@H]1C[C@]23CC[C@]4(C)[C@H](CC[C@@H]5[C@@]6(C)CC/C(=N/O)C(C)(C)[C@@H]6CC[C@]54C)[C@H]2[C@H](C)C1(C)OC3 | 121%
Brc1ccc2[nH]cc(-c3nn4cc(-c5nccs5)nc4s3)c2c1 | 59.1%
CCOC(=O)c1c(Nc2ccccc2)nn2c(-c3ccc(OC)cc3)ccnc12 | 77.3%
COc1ccc(Cn2cc3c(c2-c2cc(OC)c(OC)c(OC)c2)CCCc2cnoc2-3)cc1 | -5.47% (active)
CS(=O)(=O)Nc1cc(-c2ccc3ncc(C#N)c(Nc4cccc(Cl)c4F)c3c2)cnc1Cl | 0.143% (active)
NS(=O)(=O)c1ccc(-n2cc(CN3CCNCC3)nn2)cc1 | 107%
O=C(CN1CCN(c2cc(=O)n(-c3ccccc3)c3ccccc23)CC1)Nc1ccc([N+](=O)[O-])cc1 | 85%
O=C(CCCN1C(=O)/C(=C/c2ccccc2F)SC1=S)N1CCOCC1 | 93.5%
CC(C)(C)c1ccc(C(=O)Nc2sc3c(c2C(N)=O)CCC(O)C3)cc1 (stereo not given) | 37.2%
CN(C)CCCNc1c2ccc(Cl)cc2nc2c1oc1ccc(Cl)cc12 | -53.9% (active)
Nc1nc(N)c2c(n1)NC(c1ccc(F)cc1)CC(c1ccc(Nc3nc(NCCO)nc(Nc4ccc(Cl)cc4)n3)cc1)=N2 (stereo not given) | -11.4% (active)
O=C1[C@@H]2Cc3c([nH]c4ccccc34)[C@H](c3ccc(Cl)cc3)N2C(=O)CN1C1CCN(Cc2ccccc2)CC1 | 17.6%
NC(N)=NS(=O)(=O)c1ccc(N=Nc2c(N)nn(-c3ccc([N+](=O)[O-])cc3[N+](=O)[O-])c2N)cc1 | 97.3%
C[C@@H]1CN(c2ccc3ncc(C#Cc4cncc(C(=O)Nc5ccc(CN6CCN(C)CC6)c(C(F)(F)F)c5)c4)n3n2)C[C@H](C)O1 | -30.7% (active)
O=C1c2c(c3c4cccnc4[nH]c3c3ccc4ccccc4c23)C(=O)N1CCN1CCCCC1 | 35.4%
